# FID counter: fluorescent intercalator displacement, NS3 helicase counter-screen | DNA fluorescent intercalator displacement, fluorescence | inhibition, % at 7.9 µM | 0.17% of 290,000 active; in the data active means inhibition above about 37%;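 further: 0% = vehicle and 100% = reference compound; higher means more ethidium bromide displaced from hairpin DNA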
# TMEM16A inh: mouse TMEM16A channel inhibition, primary screen. Q8BHY3. HEK293 TMEM16A/YFP iodide influx fluorescence, ionomycin. normalized B-score (activity score, 25-100; higher = stronger inhibition) at 10 µM. 1.2% of 310,000 active. AID 588511;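 active means ratio plate-corrected score three or more library SD toward inhibition, starting fluorescence score within five deviations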;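 further: score derived from kinetic fluorescence span divided by baseline fluorescence per well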
# PREPL inh: inhibits the human prolyl oligopeptidase-like enzyme; inhibition, % at 5.96 µM; Q4J6C6; recombinant PREPL, fluorescence polarization activity-based probe; 0.68% of 320,000 active; AID 2751; in the data active means inhibition above about 43%;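 further: 0% = enzyme with DMSO and 100% = wells lacking enzyme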
# TMEM16A act: activates or potentiates the mouse TMEM16A chloride channel | Q8BHY3 | HEK293 TMEM16A/YFP-H148Q/I152L, iodide quench fluorescence; hits give low values | B-score at 10 µM | 0.3% of 340,000 active | AID 623877;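 active means fluorescence-ratio B-score plate-corrected deviation score at least 3 library SD below zero, with starting fluorescence score within 5 deviations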;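 further: channel opened by trigger with iodide after compound preincubation; score built on the fluorescence ratio of max minus min over baseline; more negative score means more quench and so TMEM16A activation or potentiation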
# PP5 primary: PP5 (human) phosphatase inhibition | inhibition, % at 6.7 µM | purified PP5c, OMFP substrate fluorescence | P53041 | 0.18% of 320,000 active | AID 1987;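 active means inhibition above the campaign's mean inhibition across all tested compounds plus 3 SD, cut at about 9.5% in these data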;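 further: 0% = DMSO only and 100% = 100 µM cantharidin control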
# Target sequence (P53041 whole entry, looked up): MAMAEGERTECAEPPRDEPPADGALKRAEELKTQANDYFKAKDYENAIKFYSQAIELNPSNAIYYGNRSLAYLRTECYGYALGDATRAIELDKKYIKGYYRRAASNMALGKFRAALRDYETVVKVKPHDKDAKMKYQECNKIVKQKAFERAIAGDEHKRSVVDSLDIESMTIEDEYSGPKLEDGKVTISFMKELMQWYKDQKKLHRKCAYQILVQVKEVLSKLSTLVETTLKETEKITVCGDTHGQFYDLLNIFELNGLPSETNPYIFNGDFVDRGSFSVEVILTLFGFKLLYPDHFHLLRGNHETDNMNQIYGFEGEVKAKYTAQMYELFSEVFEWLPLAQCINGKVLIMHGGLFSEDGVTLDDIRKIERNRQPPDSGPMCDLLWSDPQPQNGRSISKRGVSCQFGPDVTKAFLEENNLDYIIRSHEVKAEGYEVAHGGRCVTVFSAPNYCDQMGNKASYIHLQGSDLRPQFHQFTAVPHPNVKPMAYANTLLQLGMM
# PP1 inh: counter-screen for PP5 inhibitors: inhibitors of human PP1-alpha; P62136; purified PP1alpha, OMFP fluorescence; inhibition, % at 6.7 µM; 0.9% of 320,000 active;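 active means inhibition above the mean inhibition of all tested compounds plus 3 SD, computed separately for each screening campaign, cut at about 15% in these data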
# * = called active by the depositor; i = inactive; . = no result given. In the library only some 2.7% were active in any assay of this set; here they are far more common.
SMILES,FID counter,TMEM16A inh,PREPL inh,TMEM16A act,PP5 primary,PP1 inh
COC(=O)c1ccc(NC(=O)COc2ccc(C3C(C#N)=C(N)Oc4c3ccc3ccccc43)cc2OC)cc1 (stereo unspecified),-22.0,i,17.9,i,2.6,15.9*
COc1cccc(NC(=O)CN(C)C(=O)Cn2c(=O)oc3ccccc32)c1,.,i,20.5,i,0.2,-1.3
N=c1c(C(=O)NCCN2CCOCC2)cc2c(=O)n3ccccc3nc2n1CCCN1CCOCC1,76.2*,i,7.1,i,-0.5,1.0
CCCCc1ccc(NC(=O)CSCc2cc(=O)[nH][nH]2)cc1,-7.5,i,-0.3,i,-0.2,16.0*
O=[N+]([O-])c1cc([N+](=O)[O-])c2oc(-c3ccccc3)c(Br)c2c1O,46.9*,.,.,i,.,.
Nc1c(C(=O)Nc2ccc(Br)cc2)sc2nc(-c3ccco3)ccc12,-12.7,i,31.9,i,0.9,16.0*
Oc1c(Br)cc(Br)cc1/C=N/NC(=S)N[C@H]1CC2C=CC1C2 (stereo partly specified),-19.1,i,21.2,i,3.3,16.6*
Cc1ccc(S(=O)(=O)CCC#N)cc1,-12.8,i,-18.5,i,2.5,-2.8
Cc1nc(-c2ccc3c(c2)CCC(=O)N3)cs1,-2.7,i,5.6,i,2.3,-2.6
Cc1ccc(NC(=O)COC(=O)CCc2c(C)nc3nc(N)nn3c2C)cc1C,.,.,8.1,-23.4*,2.8,3.8
CCN1CCN(C(=O)CN2C(=O)COc3ccc(C)cc32)CC1,-0.6,i,0.0,i,1.1,1.4
CCOC(=O)C1(Cc2ccccc2C(F)(F)F)CCN(CCCn2cccn2)CC1,17.1,i,-51.5,-6.57*,-2.1,-1.9
Cc1nc(S/C(=C/c2ccc(-c3ccc(Cl)cc3)o2)C(=O)O)n[nH]1,-7.1,i,1.1,i,1.0,10.5
Cc1ccc(NC(=S)NNC(=O)c2ccccc2O)c(C)c1,-7.5,100*,4.9,i,0.8,-1.7
Cc1ccc(C)c(NC(=O)CN(C)C(=O)c2cc(-c3cccs3)nn2-c2ccccc2)c1,-42.0,i,-10.6,i,0.9,3.2
CCCOc1ccc(C(=O)NNC(=S)NC(=O)c2cccs2)cc1,-40.6,100*,0.7,i,0.8,13.9
CCOc1cccc2sc(N(CCCN(C)C)C(=O)c3ccc(S(=O)(=O)N(CC)Cc4ccccc4)cc3)nc12,37.3*,i,10.2,i,5.4,13.2
CC(=O)c1cc(Cc2csc(C(C)=O)c2)cs1,-2.7,i,52.7*,i,1.3,3.0
Cc1cc(NC(=O)CON=C(N)CC(=O)Nc2ccccc2Cl)ccc1Br,.,.,.,i,.,.
CCOC(=O)c1c(C)n(-c2ccc(C)cc2)c2ccc(OCC(O)CNCC3CCCO3)cc12 (stereo unspecified),27.4,i,28.6,i,3.7,16.0*
O=C(c1ccco1)N(CCC(c1ccccc1)c1ccco1)Cc1ccco1 (stereo unspecified),-35.1,i,2.9,i,2.6,16.9*
O=C(O)c1ccccc1OCCN1CCCC1=O,-2.6,i,-8.8,i,1.4,1.4
COc1ccc(OC)c(-c2csc(NC(=O)COC(=O)c3ccc(NC(=O)CC#N)cc3)n2)c1,.,.,-10.8,i,-0.2,9.9
O=[N+]([O-])c1ccc(S(=O)(=O)Nc2nc(-c3ccccc3)cs2)cc1,-17.2,100*,-4.7,i,2.1,-1.8
O=c1oc2ccccc2c(Nc2cc3ccccc3cc2O)c1[N+](=O)[O-],-2.9,100*,19.4,i,4.9,-2.8
SMILES,FID counter,TMEM16A inh,PREPL inh,TMEM16A act,PP5 primary,PP1 inh
CN(CC(=O)Nc1nc2ccccc2s1)S(=O)(=O)c1ccc(Br)cc1,-10.7,25*,-72.7,i,6.0,7.7
Cc1ccc(NC(=O)/C=C/c2cccc(C(F)(F)F)c2)cc1,2.4,i,0.6,i,2.5,2.3
COc1ccccc1CNC(=O)COC(=O)/C=C/c1ccc2c(c1)OCO2,.,.,-11.2,i,.,.
c1ccc(-c2oc3ncnc(NCCCn4ccnc4)c3c2-c2ccccc2)cc1,12.5,100*,2.4,i,5.4,13.7
O=C(NCCc1ccc(Cl)cc1)c1ccc(CNc2c(N3CCOCC3)c(=O)c2=O)cc1,-23.5,i,28.4,-6.64*,-2.0,8.5
NC(=O)C1Cc2ccccc2CN1S(=O)(=O)c1ccc(Cl)s1 (stereo unspecified),-8.7,i,-7.5,i,1.0,-1.1
Cc1cc(C)n2nc(C(=O)N/N=C/c3ccc(Cl)cc3)nc2n1,3.8,i,3.1,i,-1.2,-7.0
COCCN(CCOC)S(=O)(=O)c1ccc(C(=O)Nc2nnc(C)o2)cc1,-10.6,i,-2.6,i,-0.2,2.1
CC1CCCCC12NC(=O)N(CC(=O)Nc1sccc1C(N)=O)C2=O (stereo unspecified),.,.,18.6,i,-0.4,1.6
CC(C)(C)c1ccc(C(=O)NC(=S)NNC(=O)c2cccs2)cc1,-1.3,100*,7.8,i,-1.0,-1.4
CCOC(=O)c1ccc(NC(=O)C2CCN(S(=O)(=O)c3ccccc3)CC2)cc1,-3.8,i,5.8,i,0.9,3.0
c1ccc(-n2cc(CN3CCCC(CN4CCCC4)C3)c(-c3ccc4c(c3)OCO4)n2)cc1 (stereo unspecified),40.5*,i,13.4,i,-0.3,3.5
CCCCCC(=O)Nc1cccc(C2=NOC3(C2)C[C@@H](C(N)=O)N(C(=O)Cc2ccc([N+](=O)[O-])cc2)C3)c1 (stereo partly specified),.,i,3.2,i,1.8,-0.5
O=C(NCCc1ccccc1)N1c2ccccc2Sc2ccccc21,-25.0,100*,8.1,i,2.4,4.6
CCOC(=O)c1ccc(NC(=O)c2cc(S(=O)(=O)N3CCOCC3)cn2C)cc1,-40.3,i,-7.8,i,0.1,1.2
CC(C)N(C(=S)Nc1cccc(C(F)(F)F)c1)C(C)c1ccccn1 (stereo unspecified),-0.3,100*,-0.6,i,3.0,2.2
COc1ccccc1N(CC(=O)NC1CCCC1)S(=O)(=O)c1cccc(C(F)(F)F)c1,.,.,.,i,.,.
